# Results taken from PubChem BioAssay.
# “And” between values parts separate entries of the source, which are not always exact repeats. Equal values may be shown once. Inconclusive results are not listed. The source made the active and inactive calls. Unless noted, cut-off not given; nearly all actives show AC50 up to about 26 µM.
# Test system: not listed separately
# Assay: differential killing of epithelial or mesenchymal cells, primary screen, imaging, PC-3E GFP, TEM4-18 mCherry, co-culture (AID 1345086);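 further: cells exposed to compound for 72 h before imaging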
# Details: imaging cell counts, measured here: mesenchymal TEM4-18 mCherry cell survival, at 1 µM
row,SMILES,normalised cell number
1,CC(C)(C)c1ccc(C(O)CCCN2CCC(C(O)(c3ccccc3)c3ccccc3)CC2)cc1 (stereo not given),1.18
2,O=C(O)COCCN1CCN(C(c2ccccc2)c2ccc(Cl)cc2)CC1 (stereo not given),0.88
3,Cc1ccc(/C(=C\CN2CCCC2)c2ccccn2)cc1,1.2
4,Clc1ccccc1CN1CCc2sccc2C1,0.94
5,C[N+]1(C)CCC(OC(=O)C(O)(c2ccccc2)C2CCCC2)C1 (stereo not given),1.02
6,CC(C)(C(=O)O)c1ccc(C(O)CCCN2CCC(C(O)(c3ccccc3)c3ccccc3)CC2)cc1 (stereo not given),1.05
7,CC(C)n1c(/C=C/[C@@H](O)C[C@@H](O)CC(=O)O)c(-c2ccc(F)cc2)c2ccccc21,0.53
8,CN(C)C(=N)N=C(N)N,0.95
9,O=C(O)c1cn(C2CC2)c2cc(N3CCNCC3)c(F)cc2c1=O,1.18 and 1.28
10,O=S(=O)(c1cccc2cnccc12)N1CCCNCC1,0.95
11,NCCCC(O)(P(=O)(O)O)P(=O)(O)O,1.08

# Test system: Aerobactin synthetase IucA (Klebsiella pneumoniae)
# Assay: IucA aerobactin synthetase inhibitors, biochemical, Tocris library, absorbance (AID 1345561; call rule not given here;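 further: 100% = enzyme without compound and 0% = no enzyme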)
# Details: purified IucA enzyme assay, absorbance (OD) read-out; stronger effect = lower value; concentration not given here
row,SMILES,remaining activity
1,O=C(NCC1CCCCN1)c1cc(OCC(F)(F)F)ccc1OCC(F)(F)F (stereo not given),117% (inactive)
2,O=C(O)COCCN1CCN(C(c2ccccc2)c2ccc(Cl)cc2)CC1 (stereo not given),109% (inactive)
3,Cc1ccc(/C(=C\CN2CCCC2)c2ccccn2)cc1,77.2% (inactive)
4,CN1[C@@H]2CC(OC(=O)[C@H](CO)c3ccccc3)C[C@H]1[C@@H]1O[C@@H]12 (stereo not given in full),104% (inactive)
5,CC(C)(C(=O)O)c1ccc(C(O)CCCN2CCC(C(O)(c3ccccc3)c3ccccc3)CC2)cc1 (stereo not given),89.1% (inactive)
6,O=S(=O)(c1cccc2cnccc12)N1CCCNCC1,109% (inactive)

# Test system: not listed separately
# Assay: growth inhibition of DIPG glioma cells, dose response, cell-based, SU-DIPG-XVII, MIPE5.0, CellTiter-Glo, qHTS (AID 1347060);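 on AC50: cells exposed to compound for 48 hours before viability readout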
# Details: SU-DIPG-XVII viability, CellTiter-Glo ATP luminescence
SMILES,outcome,AC50
O=C(NCC1CCCCN1)c1cc(OCC(F)(F)F)ccc1OCC(F)(F)F (stereo not given),inactive,
Clc1ccccc1CN1CCc2sccc2C1,inactive,
O=C(O)c1cn(C2CC2)c2cc(N3CCNCC3)c(F)cc2c1=O,inactive,
COc1ccc(-c2nc3ccc(C4=NNC(=O)CC4C)cc3[nH]2)cc1 (stereo not given),,16.6 µM (active)
O=S(=O)(c1cccc2cnccc12)N1CCCNCC1,inactive,
NCCCC(O)(P(=O)(O)O)P(=O)(O)O,inactive,
O=C(O)CCn1c2c(c3ccccc31)C[C@H](NS(=O)(=O)c1ccc(F)cc1)CC2,inactive,

# Test system: not listed separately
# Assay: growth inhibition of DIPG glioma cells, dose response, cell-based, SU-DIPG-XIII, MIPE4.0, CellTiter-Glo, qHTS (AID 1347061; cut-off not given, nearly all actives have AC50 up to about 37 µM;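 further: cells exposed to compound for 48 hours before readout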)
# Details: SU-DIPG-XIII viability, CellTiter-Glo ATP luminescence
row,SMILES,outcome
1,O=C(NCC1CCCCN1)c1cc(OCC(F)(F)F)ccc1OCC(F)(F)F (stereo not given),inactive
2,O=C(O)COCCN1CCN(C(c2ccccc2)c2ccc(Cl)cc2)CC1 (stereo not given),inactive
3,Clc1ccccc1CN1CCc2sccc2C1,inactive
4,O=C(O)c1cn(C2CC2)c2cc(N3CCNCC3)c(F)cc2c1=O,inactive
5,COc1ccc(-c2nc3ccc(C4=NNC(=O)CC4C)cc3[nH]2)cc1 (stereo not given),inactive
6,O=S(=O)(c1cccc2cnccc12)N1CCCNCC1,inactive
7,NCCCC(O)(P(=O)(O)O)P(=O)(O)O,inactive
8,O=C(O)CCn1c2c(c3ccccc31)C[C@H](NS(=O)(=O)c1ccc(F)cc1)CC2,inactive

# Test system: not listed separately
# Assay: growth inhibition of DIPG glioma cells, dose response, cell-based, JHH-DIPG-1, MIPE4.0, CellTiter-Glo, qHTS (AID 1347062; cut-off not given, nearly all actives have AC50 up to about 27 µM)
# Details: JHH-DIPG-1 viability, CellTiter-Glo ATP luminescence
row,SMILES,outcome
1,O=C(O)COCCN1CCN(C(c2ccccc2)c2ccc(Cl)cc2)CC1 (stereo not given),inactive
2,Clc1ccccc1CN1CCc2sccc2C1,inactive
3,O=C(O)c1cn(C2CC2)c2cc(N3CCNCC3)c(F)cc2c1=O,inactive
4,COc1ccc(-c2nc3ccc(C4=NNC(=O)CC4C)cc3[nH]2)cc1 (stereo not given),inactive
5,O=S(=O)(c1cccc2cnccc12)N1CCCNCC1,inactive
6,NCCCC(O)(P(=O)(O)O)P(=O)(O)O,inactive
7,CC1(C)[C@H](C(=O)O)N2C(=O)C[C@H]2S1(=O)=O,inactive
8,O=C(O)CCn1c2c(c3ccccc31)C[C@H](NS(=O)(=O)c1ccc(F)cc1)CC2,inactive

# Test system: not listed separately
# Assay: growth inhibition of DIPG glioma cells, dose response, cell-based, SU-DIPG-XIII, MIPE5.0, CellTiter-Glo, qHTS (AID 1347064; cut-off not given, nearly all actives have AC50 up to about 23 µM)
# Details: SU-DIPG-XIII viability, CellTiter-Glo ATP luminescence
row,SMILES,outcome
1,O=C(NCC1CCCCN1)c1cc(OCC(F)(F)F)ccc1OCC(F)(F)F (stereo not given),inactive
2,CC(C)c1c(C(=O)Nc2ccccc2)c(-c2ccccc2)c(-c2ccc(F)cc2)n1CC[C@@H](O)C[C@@H](O)CC(=O)O,inactive
3,Clc1ccccc1CN1CCc2sccc2C1,inactive
4,O=C(O)c1cn(C2CC2)c2cc(N3CCNCC3)c(F)cc2c1=O,inactive
5,O=S(=O)(c1cccc2cnccc12)N1CCCNCC1,inactive
6,NCCCC(O)(P(=O)(O)O)P(=O)(O)O,inactive

# Test system: not listed separately
# Assay: viability loss in pontine glioma line – cell-based, SU-DIPG-XXV, MIPE5.0, CellTiter-Glo, qHTS, dose response (AID 1347065);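 further: cells exposed to compound for 48 hours before ATP readout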
# Details: CellTiter-Glo ATP luminescence
row,SMILES,outcome
1,O=C(NCC1CCCCN1)c1cc(OCC(F)(F)F)ccc1OCC(F)(F)F (stereo not given),inactive
2,Clc1ccccc1CN1CCc2sccc2C1,inactive
3,O=C(O)c1cn(C2CC2)c2cc(N3CCNCC3)c(F)cc2c1=O,inactive
4,O=S(=O)(c1cccc2cnccc12)N1CCCNCC1,inactive
5,NCCCC(O)(P(=O)(O)O)P(=O)(O)O,inactive
6,O=C(O)CCn1c2c(c3ccccc31)C[C@H](NS(=O)(=O)c1ccc(F)cc1)CC2,inactive

# Test system: not listed separately
# Assay: SU-DIPG-VI glioma cell viability, MIPE4.0 library, CellTiter-Glo luminescence, qHTS (AID 1347066; cut-off not given, nearly all actives have AC50 up to about 30 µM;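 further: cells exposed to compound for 48 hours before readout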)
# Details: CellTiter-Glo ATP luminescence
row,SMILES,outcome
1,O=C(NCC1CCCCN1)c1cc(OCC(F)(F)F)ccc1OCC(F)(F)F (stereo not given),inactive
2,O=C(O)COCCN1CCN(C(c2ccccc2)c2ccc(Cl)cc2)CC1 (stereo not given),inactive
3,Clc1ccccc1CN1CCc2sccc2C1,inactive
4,O=C(O)c1cn(C2CC2)c2cc(N3CCNCC3)c(F)cc2c1=O,inactive
5,COc1ccc(-c2nc3ccc(C4=NNC(=O)CC4C)cc3[nH]2)cc1 (stereo not given),inactive
6,O=S(=O)(c1cccc2cnccc12)N1CCCNCC1,inactive
7,CC1(C)[C@H](C(=O)O)N2C(=O)C[C@H]2S1(=O)=O,inactive
8,O=C(O)CCn1c2c(c3ccccc31)C[C@H](NS(=O)(=O)c1ccc(F)cc1)CC2,inactive
